CHRM4 agonist: human M4 muscarinic receptor agonists, primary screen, CHO-K1 cells, Fluo-8 calcium fluorescence; CHO-K1 hM4/Gqi5; vehicle 0%, full acetylcholine response 100%; AID 624127, 2012; activation, % at 3 µM; Muscarinic acetylcholine receptor M4 (Homo sapiens), P08173; 0.14% of 360,000 active;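 active means activation above the run mean over all test wells plus 3 SD, cut at about 32% in these data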;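 further: peak over basal fluorescence ratio per well then scaled between controls; 0% = DMSO wells and 100% = acetylcholine at EC100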
Target sequence (P08173 whole entry, looked up): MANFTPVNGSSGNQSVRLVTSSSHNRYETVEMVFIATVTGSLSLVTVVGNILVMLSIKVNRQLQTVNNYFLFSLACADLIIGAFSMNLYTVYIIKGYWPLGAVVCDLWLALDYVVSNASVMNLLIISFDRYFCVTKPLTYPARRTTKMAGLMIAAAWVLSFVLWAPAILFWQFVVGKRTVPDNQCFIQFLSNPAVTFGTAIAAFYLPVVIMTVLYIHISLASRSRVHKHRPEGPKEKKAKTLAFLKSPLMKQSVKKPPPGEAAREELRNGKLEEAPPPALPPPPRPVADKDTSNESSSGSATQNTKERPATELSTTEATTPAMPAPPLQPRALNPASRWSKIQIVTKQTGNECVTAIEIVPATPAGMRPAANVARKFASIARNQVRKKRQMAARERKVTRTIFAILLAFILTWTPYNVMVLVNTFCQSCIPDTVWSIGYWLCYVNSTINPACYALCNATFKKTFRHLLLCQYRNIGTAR
CHO-K1 Ca ag: counter-screen for M1 agonists: effect in parental CHO-K1 cells | Fluo-8 calcium fluorescence; scaled to maximal ATP response, vehicle zero | activation, % at 3 µM | 0.48% of 360,000 active; in the data active means activation above about 15%;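 further: untransfected CHO-K1 host cells lacking M1 receptor as counterscreen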
M1 PAM parental: nonselective calcium activators in parental CHO-K1 cells, primary screen, counter-screen for M1 PAM project, cell-based, Fluo-8 calcium fluorescence, full deck, 1536-well; ATP EC20; 0% at ATP EC20, 100% at ATP max; activation, % at 3 µM; 0.02% of 360,000 active; AID 602247, 2012;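 active means activation above the run cutoff, the mean activation of all test compounds plus 3 SD, cut at about 40% in these data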;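 further: peak over basal fluorescence ratio in a 140 s read after ATP addition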
CHO-K1 Ca antag: counter-screen for M1 antagonists: effect in parental CHO-K1 cells | ATP-induced calcium, Fluo-8 fluorescence | 0.6% of 360,000 active | inhibition, % at 3 µM;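 active means inhibition above a per-plate cutoff, the plate's mean sample inhibition plus 3 SD, cut at about 24% in these data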;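 further: 0% = DMSO plus EC80 ATP and 100% = DMSO alone without ATP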
M4 PAM: human M4 muscarinic receptor positive allosteric modulators, primary screen, CHO-K1 cells, Fluo-8 calcium fluorescence; Muscarinic acetylcholine receptor M4 (Homo sapiens), P08173; CHO-K1 hM4/Gqi5, ACh EC20; 0% = ACh EC20, 100% = maximal ACh; activation, % at 3 µM; 0.4% of 360,000 active; AID 624126, 2012;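 active means activation above its plate's cutoff, the mean activation of sample wells plus 3 SD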
CHRM4 antagonist: human M4 muscarinic receptor antagonists, primary screen, CHO cells, Fluo-8 calcium fluorescence; Muscarinic acetylcholine receptor M4 (Homo sapiens), P08173; CHO-hM4 cells, ACh EC80; inhibition, % at 3 µM; 0.73% of 360,000 active; AID 624125, 2012;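 active means inhibition above its plate's cutoff, the mean inhibition of sample wells plus 3 SD, cut at about 27% in these data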;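 further: 0% = acetylcholine EC80 with DMSO and 100% = DMSO without agonist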
Active calls of the source: *. Most compounds without a hit are left out; they make up all but 2% or so of the library.

SMILES | CHRM4 agonist | CHO-K1 Ca ag | M1 PAM parental | CHO-K1 Ca antag | M4 PAM | CHRM4 antagonist
CC1(C(=O)NS(=O)(=O)c2ccccc2Cl)CCN1C(=O)C1(c2ccc(Cl)cc2)CCC1 (centres undefined) | 1 | -1 | -15 | 48* | 7 | -13
Cc1ccc(C(=O)CSc2nnc3c4ccccc4nc(Cc4ccccc4)n23)cc1 | 0 | 0 | 10 | -6 | -3 | -1
Cc1cc(C)cc(-c2nnc(SCC(=O)NCC3CCCO3)o2)c1 (centres undefined) | 3 | 0 | 13 | -16 | 23* | -3
COc1ccc(-c2c(C)oc3c(CN4CCOCC4)c(O)ccc3c2=O)cc1 | 1 | 2 | -6 | -17 | -10 | -8
CCCCCCN[C@H]1CCC2C3CC=C4C[C@@H](O)CC[C@]4(C)C3CC[C@@]21C (some centres undefined) | 12 | 5 | 14 | -11 | -12 | 37*
Cc1sc2ncnc(NCC(c3ccco3)N3CCCC3)c2c1C (centres undefined) | 2 | 0 | 13 | -2 | -23 | 40*
CC1(C(=O)NS(=O)(=O)c2ccccc2Cl)CCN1C(=O)C/C=C/c1ccccc1 (centres undefined) | -1 | 0 | 21 | -6 | 3 | -9
CCOc1ccccc1C(=O)OCC(=O)NCC1CCCO1 (centres undefined) | 0 | 0 | -5 | -4 | 3 | -7
O=C1c2cccnc2C(=O)N1Cc1ccc(F)cc1S(=O)(=O)NCc1ccco1 | 2 | 2 | -5 | -2 | -5 | 7
CC(C)(C)C(=O)NC1CCN(CC(=O)Nc2ccc3c(c2)OCO3)CC1 | 2 | 1 | 9 | 1 | 5 | -1
COc1ccccc1CNc1nc(NCc2cccc(OC)c2OC)c2sccc2n1 | 16 | 9 | 11 | -5 | -12 | 22
CCN(CC)c1ncn(Cc2c(Cl)cccc2Cl)c2ncnc1-2 | 1 | 1 | 6 | 14 | 52* | 20
COCCOC1CCN(C(=O)c2cc(COc3ccc(-n4cncn4)cc3)on2)CC1 | 2 | 1 | -3 | -1 | 2 | 0
COC(=O)[C@H](CCSC)NC(=O)Cn1cnc2c(SC)nc(N)nc21 | -1 | 0 | -2 | -2 | -5 | 2
COc1ccc(OC)c(C(=O)COC(=O)c2c(OC)cccc2OC)c1 | 4 | 1 | 11 | -3 | -4 | -1
Cc1ccc(/C=N/NC(=O)c2nnn(-c3nonc3N)c2-c2ccccc2)o1 | 5 | 22* | 20 | -9 | 1 | 5
CC(Oc1ccccc1F)C(=O)NNC(=O)C1CC(=O)N(c2ccc3c(c2)OCCO3)C1 (centres undefined) | 0 | 0 | -19 | 11 | 1 | 2
COc1cc(/C=C2/SC(=S)N(CC3CCCO3)C2=O)ccc1O (centres undefined) | 33* | 18* | 5 | 15 | -25 | 18
CCOC(=O)C1(CC2CCCCO2)CCN(Cc2cc3ccccc3[nH]2)CC1 (centres undefined) | 125* | 57* | -8 | 9 | -24 | 59*
O=C(CN1CCCCC1)N1c2ccccc2CCc2ccccc21 | 1 | 0 | 10 | -1 | -22 | 77*
CC(C)(C)NC(=O)C(c1cccs1)N(Cc1ccc(F)cc1)C(=O)c1csnn1 (centres undefined) | 3 | 0 | 3 | -3 | -1 | 6
CCOC(=O)C1=CCN(S(=O)(=O)c2ccc(Cl)cc2)C1c1ccc(C)cc1 (centres undefined) | -1 | 0 | -8 | 24* | -4 | -14
c1ccc(Nc2nc(-c3ccccn3)cs2)cc1 | 1 | 0 | -8 | 7 | 3 | 3
COc1ccc(-n2c(SCC(=O)NCC3CCCO3)nc3ccccc3c2=O)cc1Cl (centres undefined) | 5 | 2 | 9 | 0 | -3 | 6
O=C1NC[C@H](Cc2ccccc2)N(CC2CCN(CCC34CC5CC(CC(C5)C3)C4)CC2)C1=O | 0 | 0 | 13 | -13 | -13 | 19
SMILES | CHRM4 agonist | CHO-K1 Ca ag | M1 PAM parental | CHO-K1 Ca antag | M4 PAM | CHRM4 antagonist
CCOC(=O)C1=NOC2COC3(CCN(c4ncccn4)CC3)OCC12 (centres undefined) | 3 | 1 | 17 | -4 | 9 | -8
Cc1cc2nc(-c3cccnc3SCC(=O)NC(C)C)[nH]c2cc1C | 1 | 16* | 15 | -3 | -5 | 8
Cc1nc(-c2ccccc2)sc1C(N)=O | 0 | 0 | 22 | -16 | 4 | 7
COC(=O)c1cc2c(n1S(=O)(=O)c1ccc(C)cc1)C(=O)C(=O)c1[nH]cc(C(=O)OCc3ccccc3)c1-2 | 1 | 2 | 12 | -17 | 4 | -4
O=C(NCC1CCN(Cc2ccc(F)cc2)CC1)C1CCCN(c2ncnc3c2nc2n3CCCCC2)C1 (centres undefined) | 0 | 0 | 8 | -9 | -11 | 36*
CCN(C(=O)c1cccs1)c1nc(-c2ccc(OC)cc2)cs1 | 0 | 1 | 21 | -9 | 4 | -5
CCS(=O)(=O)c1ncc(Cl)c(C(=O)Nc2ccc(S(=O)(=O)N3CCCC(C)C3)cc2)n1 (centres undefined) | 1 | -1 | 3 | -12 | 5 | 2
Cc1ccc(C)c(-c2nnc(OCC(=O)Nc3cc(C)on3)c3ccccc23)c1 | 0 | 1 | 18 | -14 | 16* | -1
Cc1ccc(/C=C2/C(=O)N(c3ccccc3)C(=S)N2C)o1 | 1 | 0 | -16 | 25* | 4 | 9
COc1ccc(C(=O)c2cnc(C(C)C)n2C)cc1 | 0 | 1 | 8 | -16 | 4 | 6
Cc1ccc(S(=O)(=O)N2[C@@H](c3ccc(C(C)(C)C)cc3)C(C(=O)O)=CC[C@H]2c2cccs2)cc1 | 0 | 0 | -12 | 34* | 3 | -6
Nc1nonc1-n1nnc(C(=O)N/N=C/c2cccnc2)c1CSc1ccc(Cl)cc1 | 18 | 16* | 14 | -4 | -9 | 7
COC(=O)c1ccc(CNC(=O)C2CCC(=O)N(CCCc3ccccc3)C2)cc1 (centres undefined) | 3 | 1 | 11 | -3 | -5 | -21
Cc1c(CC(=O)NCCCCCC(=O)O)c(=O)oc2c(C)c3oc4c(c3cc12)CCCC4 | 1 | -1 | -5 | 2 | 14* | -4
N#Cc1ccc(C(=O)NC2CCCCCCC2)cc1 | 16 | 2 | 9 | -23 | 2 | -1
O=S(=O)(c1ccccc1)N1CCN(c2ccnc3cc(Cl)ccc23)CC1 | 9 | 6 | -1 | 1 | -16 | 5
CCN1CCN(S(=O)(=O)c2cc(OCC(=O)NC3CCCCC3)c(C)cc2Cl)CC1 | 7 | 1 | -6 | 27* | -8 | 10

Source: PubChem
